The panel holds about 83,000 compounds, 20% with a hit somewhere; the sample as a whole holds those more often.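 Interpretation: 100, growth as untreated; towards 0, rising growth inhibition; 0, no net growth; 0 to -100, cell death. Compounds scoring below 10 were considered active.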 Activity calls are given as the source filed them.

For the experiment, the system named is HL-60(TB) leukemia. In words: NCI-60 one-dose screen, 48 h (100 = growth as untreated, 0 = no growth, -100 = all killed). The settings on record: 10 µM unless noted.
As to `CN1CCN(CCCOC(=O)c2c3c(n4ccccc24)C(=O)c2ncccc2C3=O)CC1`, the growth was 30% (inactive).

With `O=C1CN(CCN2CC(=O)NC(=O)C2)CC(=O)N1`, the growth is 88% (inactive). Consider `CS(=O)(=O)c1ccc(Nc2nc(N[C@H]3CCCC[C@H]3N)nc3cc[nH]c(=O)c23)cc1`, for which the growth is -16.9% (active).

As to `COc1ccc(C(=O)c2cc3c(N)c(C(=O)Nc4ccc(Br)cc4)sc3nc2C)cc1`, the growth is 80.2% (inactive). In the case of `S=C(c1ccccc1)N1CCN(c2cccc(Cl)c2)CC1`, the growth is 90.5% (inactive). For `CC1(C)CC[C@]2(C(=O)O)CC[C@]3(C)C(=CC[C@@H]4[C@@]5(C)Cc6c([nH]c7ccccc67)C(C)(C)[C@@H]5CC[C@]43C)[C@@H]2C1`, the growth was 16.2% (inactive). On to `O=C(/C=C/c1ccc(Oc2ccc(Br)cc2)cc1)c1ccc(Br)cc1`, for which the growth was 88% (inactive). As for `N=S(=O)(NC(=O)c1ccc(Cl)cc1Cl)c1ccc(Br)s1` (stereo not given), the growth was 96.8% (inactive). As for `COc1ccc(C2CCCCC2=O)cc1` (stereo not given), the growth was 122% (inactive).

For `CNC(=O)c1cc(Oc2ccc3c(c2)sc2nc(-c4ccc(NC(=O)Nc5ccc(Cl)c(C(F)(F)F)c5)cc4)cn23)ccn1`, the growth was 32.2% (inactive).

On to `Clc1ccc(COc2ccc(Nc3ncnc4onc(-c5ccccc5)c34)cc2)cc1`, for which the growth is 98.8% (inactive). For `C=CCN=C(N)SCCCCCCSC(N)=NCC=C`, the growth was 75.8% (inactive).

For `O=C(NOC[C@H](O)CO)c1ccc(F)c(F)c1Nc1ccc(I)cc1F`, the growth was 6.7% (active). The same measure for `CCOC(=O)c1c(O)c2cc(-c3ccccc3)nc(OCC)c2c(=O)n1C`: 156% (inactive). The same measure for `CC1(C)CCCC2=C1C(=O)N(SC(Cl)(Cl)Cl)C2=O`: 76.1% (inactive); for `COc1ccc2nc3cc(Cl)ccc3c(Nc3cc(CN4CCCC4)c(O)c(CN4CCCC4)c3)c2n1`: -20.4% (active); for `CC1(C)CC[C@]2(C(=O)O)CC[C@]3(C)C(=CC[C@@H]4[C@@]5(C)C[C@@H](Cc6cn([C@@H]7O[C@H](CO)[C@@H](O)[C@H](O)[C@H]7O)nn6)[C@H](O)C(C)(C)[C@@H]5CC[C@]43C)[C@@H]2C1`: 93.4% (inactive). Take `Nc1n[nH]c2cccc(C#Cc3cccc(C(=O)Nc4ccc(CN5CCOCC5)c(C(F)(F)F)c4)c3)c12`: the growth was 7.67% (active). Turning to `O=C(N=c1n(-c2ccccc2)nc2n1CCN2C1=NCCN1C(=O)c1ccc(Cl)cc1)c1ccc(Cl)cc1`, the growth is 51.2% (inactive).

Consider `CN1C(=C2C(=O)OC(C)(C)OC2=O)CCC1C(=O)NCc1ccc(Cl)cc1Cl` (stereo not given), for which the growth was 83.7% (inactive). The same measure for `C(=C(\C1=NCCN1)n1ccc2ccccc21)/c1ccccc1`: 96.8% (inactive); for `COc1c(O)cc2c(c1CC=C(C)C)OC(=O)c1c(cc(O)c(CC=C(C)C)c1O)O2`: 31% (inactive). The same measure for `O=C(c1nc2ccccc2[nH]1)C1C(c2ccc(Cl)cc2)C2CC3CCCC[C@H]3N2[C@@]12C(=O)Nc1cc(Cl)ccc12` (stereo not given in full): 23.8% (inactive); for `COc1cc(/C=C2\C(=O)N(c3c(Cl)cccc3Cl)c3ccccc32)cc(OC)c1O`: -6.44% (active). Regarding `Clc1ccccc1-c1nc(Nc2nc3ccccc3s2)nc(C(Cl)(Cl)Cl)n1`, the growth was 32.9% (inactive). `CC1(C)C(=O)/C(=C\c2ccccn2)C[C@]2(C)[C@H]3CC[C@@H]4[C@@H](C(=O)/C=C/c5ccccn5)CC[C@@]4(C)[C@]3(C)CC[C@@H]12`: the growth was -14.4% (active).

As for `Cc1ccc(S(=O)(=O)N/N=C/C2(c3ccccc3)CC2)cc1`, the growth is 98.7% (inactive). Turning to `O=C(NCCOCCOCCOCCNC(=O)c1cc2c(o1)C(=O)c1ccccc1C2=O)NC12CC3CC(CC(C3)C1)C2`, the growth is 1.17% (active). As to `C/C(Cc1ccc(Cl)cc1)=C(\c1ccc(OCCCN(C)C)cc1)c1ccc(OC(=O)Cc2ccccc2)cc1`, the growth was 88.7% (inactive). The same measure for `CCOc1ccc(I)cc1`: 128% (inactive). In the case of `Cc1ccc(-c2c3c(N)nc(-c4cccnc4)nc3nc3c2c(C)nn3-c2ccccc2)cc1`, the growth is 95.6% (inactive). `COc1ccc(C2c3ccccc3NC(=O)N2C2CCN(C)CC2)c(OC)c1` (stereo not given): the growth is 92.7% (inactive). As to `Cc1cc([N+](=O)[O-])c(C)cc1C(=O)O`, the growth was 107% (inactive). As for `Nc1nc2ccc3[nH]ncc3c2c2c1CCCC2`, the growth is -23.4% (active). For the compound `Clc1ccc(/C=N/Nc2nc3ccccc3s2)c(Cl)c1`, the growth is 98.5% (inactive). The same measure for `C#Cc1cc(C(=O)Nc2ccc(CN3CCN(C)CC3)c(C(F)(F)F)c2)ccc1C`: 77.8% (inactive); for `O=C1/C(=C\c2ccc(Br)o2)SC(=S)N1CCc1ccc(O)cc1`: 42.2% (inactive); for `Clc1ncnc2scc(C3COc4ccccc4O3)c12` (stereo not given): 102% (inactive).

For the compound `O=C(Nc1ccccc1F)Nc1ccccc1Cl`, the growth is 52% (inactive). With `CCNC(=O)Nc1nc2ccc(Oc3ccnc(C(=O)NC)c3)cc2s1`, the growth was 94.7% (inactive).
